Measured values taken from PubChem BioAssay AID686978 (National Center for Advancing Translational Sciences (NCATS), 2013).
“And” between values parts separate entries of the source, which are not always exact repeats. Identical values can stand only once. Out of some 420,000 compounds screened, about 64,000 (15%) were called active. Inconclusive results (about 27%) are left out. The call rests on the fitted dose curve; in most records, active means well fitted inhibition curve with a large enough effect; inconclusive means small, poorly fitted or top-dose-only effect; inactive means flat fitted curve, though single readings scatter. The list is a sample of the results. Some structures have more than one record in an assay (separate samples or runs), and their calls can disagree. Numbered stars: 1 amine (or outer) side, 2 acyl side, 3 side chain; on linkers, the order of the positions; unused ones are H or OH. Bridge positions count the residues as written; N and C are the ends. Square brackets hold non-standard residues; d marks the D form. Peptide text beside a SMILES is read from it. * marks the point of attachment. X11 = NC1=N[C@@H]([C@H](N[*:1])C(=O)[*:2])C[C@H](O)N1; ΔAla(Z-3-ureido) = NC(=O)N/C=C(\N)C(=O)O; β3hOrn = NCCC[C@H](N)CC(=O)*; Dap = NC[C@H](N)C(=O)O

Experiment: qHTS for Inhibitors of human tyrosyl-DNA phosphodiesterase 1 (TDP1): qHTS in cells in absence of CPT; further: nearly all actives have a fitted effect of over 55% in size
Conditions: DT40 Tdp1-/- hTDP1 cells, no CPT, ATP luminescence, 48 h; activity change, negative = growth inhibition: at 46.2 µM (top of the series)
Procedure, shortened: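 No-CPT arm: Tdp1-/-;hTDP1 DT40 cells (400/well) plus compounds, incubated ≥48 hr at 37 °C. Readout CellTiter-Glo luminescence.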
On the % scale 0 is the no-effect control and ±100 the full control effect; potency means the concentration at half of the fitted maximal effect.

SMILES | activity change, negative = growth inhibition | Potency
CC1CCCCC12NC(=O)N(CC(=O)Nc1ccc(S(=O)(=O)Nc3ncccn3)cc1)C2=O (configuration not stated) | -14.9% (inactive) | 
CSc1ncccc1C(=O)NC1CCCCCC1 | -13.8% (inactive) | 
Cc1ccc(NNC(=O)c2c(F)cccc2Cl)cc1Cl | -9.04% (inactive) | 
Cc1ccc(NC(=O)CSc2nc3c(c(=O)[nH]2)CN(Cc2ccc4c(c2)OCO4)CC3)cc1C | -27.3% (inactive) | 
Cc1ccc(NC(=O)OCc2cncs2)cc1 | -3.53% (inactive) | 
CCNC(=S)NNC(=O)c1ccc2ncccc2c1 | -5.48% (inactive) | 
O=C(CSc1ccccn1)N1CCN(S(=O)(=O)c2ccc(Cl)cc2)CC1 | -22.9% (inactive) | 
O=C(Nc1ccc(S(=O)(=O)Nc2ncccn2)cc1)C12CC3CC(CC(C3)C1)C2 | 3.99% (inactive) | 
COc1ccc(F)cc1C(=O)COC(=O)c1n[nH]c(=O)c2ccccc12 | 15.4% (inactive) | 
CCOc1ccccc1NC(=O)Cn1nnc(C(=O)NCc2cccs2)c1N |  | 130 nM (active) and 51.7 nM (active)
CCOc1cc2[nH]c(=O)n(CCC(=O)NCc3ccc(OC)cc3)c(=O)c2cc1OCC | 0.129% (inactive) | 
COc1ccc(NC(=O)Cn2cc(C(=O)c3ccncc3)c(=O)c3cc(C)ccc32)cc1Cl | -7.3% (inactive) | 
Cc1ccc(C(=O)C[n+]2cc(-c3ccccc3)n3c2CCCCC3)cc1 |  | 3.16 µM (active) and 1.46 µM (active)
CCOC(=O)C1=C(N)N2C(=O)C(C)SC2=C(C(=O)OCC)C1c1cc(OC)c(OC)c(OC)c1 (configuration not stated) | 15.8% (inactive) | 
COc1ccc([C@H]2CC(=O)C=C(c3ccc(C)cc3)C2)cc1 | -27.9% (inactive) | 
COc1ccc(N)c(C)c1 | -0.894% (inactive) | 
CCc1nc2ccc(C(=O)N3CCN(c4cc(Cl)ccc4C)CC3)cc2nc1CC |  | 18.4 µM (active)
COC(=O)c1ccc(NC(=S)NN2CCOCC2)cc1 | 13.8% (inactive) | 
CCOc1ccc(NC(=O)N2CCN(CC)CC2)cc1 | 10.4% (inactive) | 
CC(=O)Nc1ccc(S(=O)(=O)Nc2ccc(N3CCCCC3)cc2)cc1 |  | 2.91 µM (active)
CCOc1ccccc1N(CC)C(=O)c1cc2ccc3cccnc3c2[nH]1 |  | 5.8 µM (active)
Cc1cc(C)c(C)c(S(=O)(=O)N[C@@H](C)C(=O)OC(C)C(=O)NC(N)=O)c1C (some centres not stated) | 4.64% (inactive) | 
Cc1c(C)c2ccc(OCC(=O)N3CCN(c4cccc(Cl)c4)CC3)cc2oc1=O |  | 10.3 µM (active)
CCOC(=O)c1cnc2nc(SCc3ccccc3Cl)[nH]n2c1=O | -1.61% (inactive) | 
Cc1ccc2c(C(=O)CN3CCCC3)c(C)[nH]c2c1 |  | inactive
CC(=O)N1CCN(CCN=CC2=C(O)CC(C)(C)CC2=O)CC1 | -2.47% (inactive) | 

SMILES | activity change, negative = growth inhibition | Potency
CCOC(=O)CC(NC(=O)C1c2ccccc2Oc2ccccc21)c1ccc(C)cc1 (configuration not stated) | -27.3% (inactive) | 
Cc1ccccc1-c1nc(CS(=O)(=O)CC(=O)NC(C)c2ccccc2)c(C)o1 (configuration not stated) |  | inactive and 16.4 µM (active)
CC(C)[C@@H]1NC(=O)[C@H](Cc2ccccc2)NC(=O)[C@@H](CC(=O)O)NC(=O)CNC(=O)[C@H](CCCNC(=N)N)NC1=O | -11.7% (inactive) | 
COc1ccc(CNC(=O)c2cc3c(=O)[nH]c4ccc(C)cc4c3s2)c(OC)c1 |  | 20.6 µM (active)
O=C(c1cc2ccccc2o1)N1CCN(S(=O)(=O)c2ccc(Cl)s2)CC1 |  | 14.6 µM (active)
COc1ccc(CCNC(=O)c2c3c(nc4ccccc24)C(=O)N(C2CCCCC2)C3)cc1OC |  | 23.1 µM (active)
O=C(c1cn(-c2ccccc2)nc1-c1cc2ccccc2oc1=O)N1CCOCC1 | -18.8% (inactive) | 
Cc1ccc(-n2c(=O)cc(N3CCN(Cc4ccccc4)CC3)[nH]c2=O)cc1 | -10.6% (inactive) | 
COc1ccc(C(=O)NNC(=S)NC(=O)c2ccccc2[N+](=O)[O-])cc1 |  | 23.1 µM (active)
CCCCS(=O)c1snnc1C (configuration not stated) | 3.05% (inactive) | 
CCOC(=O)c1cc2c(n(-c3ccc(C)cc3)c1=O)CCCC2=O | -13.6% (inactive) | 
Cc1ccnc(NS(=O)(=O)c2ccc(NC(=O)c3oc4ccc(F)cc4c3C)cc2)n1 | 16.5% (inactive) | 
O=C1CC(c2ccccc2)C(c2ccccc2)=NN1 (configuration not stated) | -23.2% (inactive) | 
Cc1sc2ccccc2c1CNC[C@H]1O[C@@H](n2ccc(=O)[nH]c2=O)[C@H](O)[C@@H]1O | 1.3% (inactive) | 
CSCCC(=O)N1CCCC(CNC(=O)c2ccccc2Cl)C1 (configuration not stated) | -18.6% (inactive) | 
O=C1C(Cc2ccc(O)cc2)NC(=S)N1Cc1ccccc1 (configuration not stated) | 9.72% (inactive) | 
COc1ccc(C)cc1N(CC(=O)NC(C)c1ccccc1)S(C)(=O)=O (configuration not stated) | 1.25% (inactive) | 
COc1ccc(S(=O)(=O)N2CCC(C(=O)OCC(=O)c3ccccc3)CC2)cc1[N+](=O)[O-] | -10.2% (inactive) | 
CN(C(=O)c1cccc(NC(=O)Cc2ccc(NC(=O)C3CCCN(C(=O)C4CC4)C3)cc2)c1)C1CC1 (configuration not stated) | 0.0642% (inactive) | 
Cc1cccc(NC(=O)CN2CCN(CC(=O)NCC3(N4CCCCC4)CCCCC3)CC2)c1C | -21% (inactive) | 
COc1cc(C(=O)Nc2ccc(-n3c(C)nc4ccccc4c3=O)cc2)cc(OC)c1OC |  | 18.4 µM (active)
Cc1ccc(C(=O)CCC(=O)N(C)CC(=O)Nc2c(Cl)cccc2Cl)cc1 | -20.5% (inactive) | 
O=C(O)CC12CC3CC(C1)CC(n1ncc(NCc4ccc(F)cc4)c(Cl)c1=O)(C3)C2 | 4.29% (inactive) | 
COc1cc(N=Cc2c(O)[nH]c3ccccc23)cc(OC)c1OC |  | 13 µM (active)
O=S(=O)(NC1CCCC1)c1ccc(-n2cnnn2)cc1 | -14.2% (inactive) | 
CN(C)CCN(C(=O)C1=COCCO1)c1nc2ccc(Cl)cc2s1 | -15.7% (inactive) | 

SMILES | activity change, negative = growth inhibition | Potency
Cc1ccccc1-c1nnc(SCC(=O)NCc2ccc3c(c2)OCO3)n1C | -2.12% (inactive) | 
Cc1ccc(Cn2cc(C(=O)NN)c(=O)c3ccc(F)cc32)cc1 | -13.2% (inactive) | 
COC(=O)N(NC(=O)C(O)(C(C)C)C(C)C)c1ccccc1 | 3.81% (inactive) | 
CC(C)c1c(C(=O)N/N=C/c2ccc(-c3ccccc3)cc2)nnn1-c1nonc1N | 1.96% (inactive) | 
CCOC(=O)C1CCN(S(=O)(=O)c2c(C)noc2C)CC1 | 21.5% (inactive) | 
Cc1cc(N2C(=O)C(=O)/C(=C(/O)c3ccc(Cl)cc3)C2c2cccc(Br)c2)no1 (configuration not stated) | -5.42% (inactive) | 
COc1ccc2c(c1)CCc1cnc(-n3ncc(C(=O)NCCN4CCOCC4)c3C)nc1-2 | -29.3% (inactive) | 
COc1ccc(-c2nc(N)sc2C2(O)C(=O)Nc3c(Br)cc(F)cc32)cc1OC (configuration not stated) | -1.91% (inactive) | 
CCc1nnc(NC(=O)/C=C/c2ccc(C)o2)s1 | 5.94% (inactive) | 
O=CN1CCN(C(=O)c2ccc3c(c2)OCO3)CC1 | 17.6% (inactive) | 
Cc1nc2nc[nH]n2c(=O)c1C/C=C/c1ccccc1 | -2.31% (inactive) | 
O=C(Nc1ccccc1)c1nnsc1S(=O)(=O)c1ccc(Cl)cc1 |  | 2.59 µM (active)
Cc1cccc(NC(=O)c2nnn(-c3cccc(C(F)(F)F)c3)c2N)c1 | -4.86% (inactive) | 
CCn1ccnc1CN(C)Cc1nc(-c2ccc3c(c2)OCO3)no1 | -24.4% (inactive) | 
COc1ccc(S(=O)(=O)N2CCN(C(C)C(=O)Nc3ccc(C(C)C)cc3)CC2)cc1 (configuration not stated) |  | 14.6 µM (active)
COC(=O)c1ccc2c(c1)S(=O)(=O)NC2C (configuration not stated) | 4.44% (inactive) | 
O=C(CN1CCc2ccccc21)NC(c1ccccc1)c1ccccc1 | -15.6% (inactive) | 
O=C(CSc1nc(Nc2ccccc2)nc(N2CCOCC2)n1)Nc1cc(Cl)ccc1O |  | 29.1 µM (active)
CC1(C)OC(=O)C(=CSc2ccc(C(C)(C)C)cc2)C(=O)O1 | -13.5% (inactive) | 
Cc1cc(N)n(-c2ccc(S(=O)(=O)N3CCCC3)cc2[N+](=O)[O-])n1 | 0.143% (inactive) | 
O=c1nc2s/c(=C\c3ccco3)c(=O)n2nc1Cc1ccccc1 | -27.8% (inactive) | 
CCOc1ccccc1NC(=O)C1CCN(S(=O)(=O)c2c(C)nn(C)c2C)CC1 | -18.3% (inactive) | 
COc1ccc(Cl)cc1NS(=O)(=O)c1cccc(C(=O)NC2CCC(O)CC2)c1 (configuration not stated) | -6.37% (inactive) | 
COc1ccc(C(=O)NCCc2ccc(S(N)(=O)=O)cc2)cc1OC | -4.05% (inactive) | 
Cn1cc(S(=O)(=O)N2CCN(c3ccc(F)cc3)CC2)c(=O)n(C)c1=O | -26.6% (inactive) | 
Cc1cccc(OCc2ccc(C(=O)Nc3ccc(F)cc3)cc2)c1 | -17.5% (inactive) | 

SMILES | activity change, negative = growth inhibition | Potency
COCCNc1ncnc2c1nc1n2CCCC1 | 0.903% (inactive) | 
CCOC(=O)c1c(C)nn(-c2ncccc2NC(=O)CCC(=O)O)c1C | -16.1% (inactive) | 
CCOc1cc(/C=C(\C#N)c2nc(-c3cccs3)c(NC(C)=O)s2)ccc1O |  | 3.66 µM (active)
CN(C)C(=O)CSc1n[nH]c(-c2ccco2)n1 | 2.59% (inactive) | 
Cc1cc(C)c(S(=O)(=O)c2cc(F)ccc2C)c(=O)[nH]1 | -0.186% (inactive) | 
COc1ccccc1CNc1cc(-c2ccccc2CN(C)C)ncn1 | -17.6% (inactive) | 
COc1ccc(CC(N)c2csc(NC(=O)Nc3ccc(C(C)C)cc3)n2)cc1 (configuration not stated) |  | 6.51 µM (active)
COCCn1cnc2c1c(=O)n(CC(=O)NN)c(=O)n2Cc1ccccc1 | 22% (inactive) | 
Cc1coc2c1c(C)cc1oc(=O)c(CC(=O)NCC(=O)N[C@H](C(=O)O)C(C)C)c(C)c12 | 23.9% (inactive) | 
CC(C)(C)C(=O)Cn1c(NCCO)nc2ccccc21 | -3.49% (inactive) | 
CCOc1cc(C)ccc1OCc1nnc(SCC(=O)Nc2cccc(C(=O)O)c2)n1-c1ccccc1 | 20.3% (inactive) | 
NCCC[C@H](N)CC(=O)N[C@H]1CNC(=O)[C@H]([C@H]2C[C@H](O)NC(N)=N2)NC(=O)/C(=C/NC(N)=O)NC(=O)[C@H](CO)NC(=O)[C@H](CO)NC1=O (β3hOrn-[Dap]SS[ΔAla(Z-3-ureido)][X11]; lactam 1-C) | 4.1% (inactive) | 
O=C(C1CCCN(S(=O)(=O)c2ccccc2)C1)N1CCN(c2ccc(F)cc2)CC1 (configuration not stated) |  | 11.6 µM (active)
CCC(CC)c1nnc(NS(=O)(=O)Cc2ccccc2)s1 | -0.792% (inactive) | 
O=C(NCCc1ccccc1)C(=O)NCC1OCCN1S(=O)(=O)c1cccs1 (configuration not stated) | -12% (inactive) | 
COC(=O)c1ccc(COC(=O)c2c(C)nn(Cc3ccccc3Cl)c2Cl)o1 | -4.36% (inactive) | 
CC(C)=CCCC1(C)C=Cc2c(ccc3c2[nH]c2cc(O)c(C)cc23)O1 (configuration not stated) |  | 16.4 µM (active)
N#C/C(=C\c1cccc(F)c1)c1nc(-c2cc3c(ccc4ccccc43)oc2=O)cs1 | -10% (inactive) | 
O=C(CCNc1n[nH]c(=O)[nH]c1=O)N/N=C\c1ccc(Br)cc1 | 0.678% (inactive) | 
CN(Cc1ccco1)c1cc(-c2ccccc2C(F)(F)F)ncn1 | -21.6% (inactive) | 
CC(=O)Nc1cccc(NC(=O)CSc2nccn2Cc2ccc(F)cc2)c1 | 10.9% (inactive) | 
NC(=O)c1ncc(C(F)(F)F)cc1Oc1ccc(F)cc1 | 7.01% (inactive) | 
CCCC(C)c1nnc(NC(=O)C2CC(=O)N(c3ccc(OCC)cc3)C2)s1 (configuration not stated) | -29.7% (inactive) | 
Cc1onc(-c2c(Cl)cccc2Cl)c1C(=O)c1c[nH]c(C(=O)NC2CC2)c1 | -17.8% (inactive) | 
